# Test results taken from the supplement of paper PMC6555819.
# Key:
# Assay in all cases: PBM binding z-score (relative to random genomic background probes); higher = stronger binding; sequences stand for … in GC…GCGATTGACAGCGTAGAATGAAGG
# [1] = test system: FXR:RXRa (NR concentration 270 nM, RXRa partner concentration 90 nM)
# Summary of the method: (§1)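 Probes were double-stranded and carried 34-nt variable regions with direct-repeat seeds, single-nucleotide variants, half-site ablations and random human genomic background sequences, printed on custom Agilent 4×180K protein-binding microarrays. Arrays were incubated 1 h with ligand-free nuclear receptor dimers in PBS pH 7.4, 2% milk, 0.02% Triton X-100, 1 mM DTT, 0.2 mg/mL BSA and 0.4 mg/ml salmon testes DNA. Antibodies against each partner (one per run) detected binding, and scanned fluorescence was regression-normalized. Binding z-scores use the random background probes as reference.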
# [2] = test system: LXRa:RXRa (NR concentration 270 nM, RXRa partner concentration 90 nM)
# Summary of the method: as §1
# [3] = test system: LXRa homodimer (NR concentration 270 nM)
# Summary of the method: as §1
# [4] = test system: LXRb:RXRa (NR concentration 270 nM, RXRa partner concentration 90 nM)
# Summary of the method: as §1
# [5] = test system: LXRb homodimer (NR concentration 270 nM)
# Summary of the method: as §1
# [6] = test system: PPARa:RXRa (NR concentration 270 nM, RXRa partner concentration 90 nM)
# Summary of the method: as §1
# [7] = test system: PPARg:RXRa (NR concentration 180 nM, RXRa partner concentration 90 nM)
# Summary of the method: as §1
# [8] = test system: PPARg:RXRa 270nM:90nM, anti-RXR (NR concentration 270 nM, RXRa partner concentration 90 nM)
# Summary of the method: as §1
# [9] = test system: PPARg:RXRa 30nM:10nM, anti-RXR (NR concentration 30 nM, RXRa partner concentration 10 nM)
# Summary of the method: as §1
# [10] = test system: PPARg:RXRa 90nM:30nM, anti-RXR (NR concentration 90 nM, RXRa partner concentration 30 nM)
# Summary of the method: as §1
Sequence,PBM binding z-score [1],PBM binding z-score [2],PBM binding z-score [3],PBM binding z-score [4],PBM binding z-score [5],PBM binding z-score [6],PBM binding z-score [7],PBM binding z-score [8],PBM binding z-score [9],PBM binding z-score [10]
ACTTACGGGTCAACGAGGTTAGAGCACGCGTATA,6.72,4.76,0.422,3.9,0.261,5.57,5.52,5.72,2.15,4.13
GGAAGGAGGGCAAGTTGATAGCAGAGTTTGATGG,1.04,0.798,0.562,1.5,1.47,1.92,1.2,1.53,0.406,0.957
CAAACTAGGTCACGAAAGGTGAAAGTCGAATGAC,5.43,5.63,0.891,4.24,0.569,6.05,9.57,7.7,6.24,7.8
CCTTACGGGTCACTCCAGGTTTTAGCATCGGAGT,4.87,5.1,0.102,2.85,-0.172,4.69,3.06,3.81,0.53,2.55
TCGAGTAGGTTACCCATGGGGCATTCAGCTTTCT,0.292,1.66,-0.443,0.752,-0.79,1.09,0.462,1.36,1.23,1.18
GCTACAGGGTCAAGGCCAGAGTACGCGTATTGAT,6.86,3.95,-0.363,3.53,-0.375,5.71,5.03,4.94,1.93,3.59
TAGCCTAGGTCATTGGGTCAGTATAGTACGCATC,4.85,4.31,1.59,3.21,0.907,4.58,5.28,5.07,1.89,3.99
TCTTGTAGATCAAGCAGGTTAAGAAGGCCTGAGT,0.0541,0.0936,-0.218,0.226,-0.745,0.84,-0.304,1.15,2.45,1.9
ATCAAAAGGTCGACGAGGTGAGTATACACCGTTT,4.64,3.46,0.265,2.86,0.587,4.82,3.29,3.63,1.47,2.53
TGTTAAAGTTCAAAGGTAACGTAAGTATCCACAC,6.98,6.1,5.38,4.53,2.3,5.47,7.2,6.84,4.03,6.36
TCATATAGGTAAACCGGTGAAAGTCCGTAAGTTA,0.407,0.533,0.147,0.517,-0.352,1.68,1.17,2.72,3.49,2.97
TTTGCTAGGTCAACGATGGTCAGCTAATCTGCTA,3.71,4.07,1.84,2.07,-0.0738,3.59,3.4,3.77,1.38,2.86
TCGTGTAGATCAATAGAGGTTAAGAAAGTGCGCT,0.712,3.48,0.576,1.76,-0.163,1.86,0.088,1.57,2.53,2.13
TGTCAAAGTTCAAAGGTAAAGTAAGTATCCACAC,7.42,6.49,3.99,4.8,1.68,5.87,8.7,7.81,5.23,7.51
AGTCAAAGTTCATCTCGGTAACGTAAGATATGCT,6.81,6.1,5.38,3.79,1.92,4.76,6.02,6.19,3.18,5.22
TCAGATAGGTAATACAGGTGAAAGTCGGCATCTA,0.862,1.41,0.032,0.889,0.0501,1.72,0.936,2.37,4.15,3.25
ACAGACTGGTGATGAAGGTAACTCAGGCTATCAT,-0.533,-0.452,-0.433,-0.663,-0.582,-0.594,0.512,0.104,-0.179,-0.158
CGTCCAAGGTCATAGGAGGTCAGTGACGACAGAT,7.82,7.6,4.84,6.12,0.978,6.02,5.6,5.9,2.05,4.62
CAAACTAGGTCACGGGAAGGTCAAAGTCCGCATG,6.63,5.83,4.52,5.56,0.929,6.51,10.1,7.81,6.78,7.95
ACTCAAAGTTCACTAGGTAACGTAAGATTCAGCT,5.32,5.16,3.54,3.55,1.83,4.73,5.15,5.21,2.16,4.22
ATCTCTAGGTAAGACTCAGTTCAGCGAAGAACGC,0.373,0.369,0.471,0.111,0.684,0.278,0.231,0.241,0.0173,0.278
TGAATGAGGTTAAAGATCAAGGAACGTGGCGTCG,3.35,2.61,-0.438,1.96,0.0283,4.79,6.53,6.53,5.25,6.93
CCTACTGGGCGATCAGGTCATTGATATCAACGTT,0.953,0.548,0.541,0.798,-0.539,1.44,0.524,1.26,0.0672,0.741
